BAZ2B block: BAZ2B (human) inhibition; Q9UIF8; Potency, µM (titrated, usually from 114 µM), without a hit: at the highest dose activity change, negative = inhibition, usual class: inhibitors; AlphaScreen BAZ2B-H3K14Ac peptide displacement; 4.4% of 360,000 active; AID 504333; note: potency is the fitted concentration of half-maximal effect; % is set by controls: 0 for no effect and ±100 for the full control effect; nearly all actives have a fitted effect of over 60% in size
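AlphaScreen displacement of biotin-H3(5-23)K14Ac peptide (50 nM final) from BAZ2B (50 nM final) in PBS pH 7.4, 0.01% Tween-20; complex preformed 30 min RT, then compounds (top 110 uM) 30 min RT, beads 20 min dark.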
PLK1 PBD inh: inhibitors of human PLK1 polo-box domain binding; P53350; 2.8% of 360,000 active; Potency, µM, without a hit: max response, negative = inhibition, hits mostly inhibitors; Plk1 PBD binding of FITC phosphopeptide, fluorescence polarization; note: potency is the fitted concentration of half-maximal effect; series mostly up to about 57 µM; % is set by controls: 0 for no effect and ±100 for the full control effect; nearly all actives have a fitted effect of over 65% in size
HP1b binding inh: blocks HP1-beta chromodomain binding to methylated histone tails | AlphaScreen HP1-beta / biotin-H3K9me3 peptide binding | Potency, µM (top dose mostly 114 µM), without a hit: at the highest dose activity change, negative = inhibition, hits mostly inhibitors | AID 540317 | 0.56% of 390,000 active; note: potency is the fitted concentration of half-maximal effect; nearly all actives have a fitted effect of over 70% in size
Target sequence (P83916 whole entry, looked up): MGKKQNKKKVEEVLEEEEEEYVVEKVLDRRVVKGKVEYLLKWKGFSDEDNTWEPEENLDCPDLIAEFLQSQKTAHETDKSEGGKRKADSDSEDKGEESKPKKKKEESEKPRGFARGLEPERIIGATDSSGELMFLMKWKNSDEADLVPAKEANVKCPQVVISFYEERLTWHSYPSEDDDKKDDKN
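AlphaScreen: HP1-beta (50 nM) preformed 30 min with biotin-H3(1-18)K9me3 peptide (50 nM) in PBS pH 7.4, 0.01% Tween-20. Compound added for 30 min at RT, then streptavidin donor/nickel chelate acceptor beads (10 ug/mL) for 30 min.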
G9a inh: inhibitors of human histone lysine methyltransferase G9a; AID 504332; Q96KQ7; G9a H3K9 monomethylation, AlphaScreen, 2 h; Potency, µM (doses to about 102 µM), for inactives: at the top dose activity, negative = inhibition, usual class: inhibitors; 8.8% of 350,000 active; note: potency is the fitted concentration of half-maximal effect; % is set by controls: 0 for no effect and ±100 for the full control effect; nearly all actives have a fitted effect of over 75% in size
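Methyltransferase reactions run at room temperature for 2 h (20 nM enzyme, 500 nM biotin-H3K9 peptide, 20 uM SAM) after a 15 min compound preincubation; product detected by AlphaScreen beads and anti-H3K9me1 antibody.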
PI5P4Ka inh: blocks human PI5P4K alpha kinase activity. P48426. PI5P4Kalpha enzyme, ADP-Glo luminescence, 60 min; active compounds read low. max response, %. 1.2% of 330,000 active. AID 652105; active = max response of -50% or lower; inconclusive = between -30% and -50%; inactive = -30% or higher; note: value at the top dose of about 77 µM; % is set by controls: 0 for no effect and ±100 for the full control effect
Target sequence (P48426 whole entry, looked up): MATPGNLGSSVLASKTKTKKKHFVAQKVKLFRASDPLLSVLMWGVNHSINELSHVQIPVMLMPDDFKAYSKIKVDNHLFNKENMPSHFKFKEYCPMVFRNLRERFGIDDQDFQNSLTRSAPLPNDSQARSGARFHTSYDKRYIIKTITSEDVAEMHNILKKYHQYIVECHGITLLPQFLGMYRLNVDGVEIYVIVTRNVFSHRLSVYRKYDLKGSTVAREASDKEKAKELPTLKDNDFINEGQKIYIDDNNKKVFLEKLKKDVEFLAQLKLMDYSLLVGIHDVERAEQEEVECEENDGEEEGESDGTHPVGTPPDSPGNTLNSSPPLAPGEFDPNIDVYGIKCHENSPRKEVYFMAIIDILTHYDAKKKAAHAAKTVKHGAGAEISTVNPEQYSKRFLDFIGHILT
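PI5P4Kalpha ADP-Glo assay; 5 microM ATP final; 60 min RT reaction; HEPES pH 7.4/EGTA/CHAPS, 5% DMSO; controls lacking substrate or enzyme; luminescent end-point.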
JMJD2A Tudor: inhibitors of human JMJD2A Tudor domain; AlphaScreen JMJD2A-Tudor / H3K4me3 peptide binding; AID 504339; Potency, µM (doses to about 114 µM), for the others: at the top dose activity change, negative = inhibition, most hits filed as inhibitors; O75164; 4.4% of 390,000 active; note: potency is the fitted concentration of half-maximal effect; % is set by controls: 0 for no effect and ±100 for the full control effect; nearly all actives have a fitted effect of over 50% in size
* hit, by the source's call; ? = inconclusive; nt = no result shown; [ ] = remark or other dose. This is a sample that favours compounds with a hit; in the whole collection about 12% have one here. Unless noted, calls come from the whole dose curve; as a rule, active = well fitted curve in the direction sought with a large enough effect; inconclusive = small, poorly fitted or top-dose-only effect, or another doubt; inactive = no such curve, though single readings can be large; an effect the other way counts as inactive or inconclusive.

SMILES | BAZ2B block | PLK1 PBD inh | HP1b binding inh | G9a inh | PI5P4Ka inh | JMJD2A Tudor
Cc1cc(C)n2nc(C(=O)Nc3nnc(C4CC4)s3)nc2n1 | -4% | -8% | -14% | ? | -4 | 8.9µM*
COc1ccc(C)cc1-n1[nH]nnc1=S | -23% | -18% | -17% | 6.3µM* | -18 | 25µM*
CC1(C(=O)NCc2ccccc2)CSCC(=O)N1CCOc1ccccc1 (centres undefined) | nt | -12% | nt | nt | 1 | nt
C/C(=N\NC(=O)c1csc(C)c1C)c1ccc(Cl)s1 | 11% | 24µM* | -17% | ? | -12 | -6%[11.4 µM]
O=C(CSc1nc(NS(=O)(=O)c2ccccc2)cc(=O)[nH]1)Nc1ccc(Cl)cc1 | 79µM* | -18% | 54% | 71µM* | ? | -26%
COc1ccc2c(c1)c(=O)c(C(=O)c1ccc(F)cc1)cn2CC(=O)Nc1ccc2c(c1)OCO2 | -3% | nt | 37% | 12%[59 µM] | nt | -6%
COc1ccc2c(c1)sc1ncc(C(=O)NCc3cccc(Cl)c3)c(=O)n12 | 0% | nt | 10% | 13%[59 µM] | nt | -17%
Cc1ccccc1COc1ccc(/C(O)=C2/C(=O)C(=O)N(CCCn3ccnc3)C2c2ccco2)cc1 (centres undefined) | -2% | -17% | -3% | 32µM* | nt | ?
Cc1ccnc(SCc2cc(=O)c(OC(=O)c3cc([N+](=O)[O-])ccc3Cl)co2)n1 | -36% | 24µM* | 4% | ? | 4 | ?
CCOC(=O)Nc1nc2ccc(Cn3cccc3)cc2[nH]1 | nt | 5% | 33% | nt | 0 | 2%
COc1ccc(CCNC(=O)CSc2cn(CCNC(=O)c3cccc(C(F)(F)F)c3)c3ccccc23)cc1OC | -29% | nt | 33% | 0%[59 µM] | nt | -18%
CCNC(=O)/C=C1\NC(C)(C)Cc2c1ccc1ccccc21 | -36% | -1% | 1% | 11µM* | nt | -23%
CC1CCN(C(=O)c2ccc3c(c2)N(Cc2ccccc2)C(=O)c2ccccc2S3(=O)=O)CC1 | -37% | nt | 36% | -3%[59 µM] | nt | -20%
CC(=O)Nc1ccc(NC(=O)COC(=O)c2ccc(S(=O)(=O)NCc3ccco3)cc2)cc1 | nt | 4% | 17%[57 µM] | nt | -2 | -3%
COC(=O)[C@]1(CC(C)C)N[C@H](c2ccc(SC3CCCCC3)c(OC)c2)[C@@H]2C(=O)N(C)C(=O)[C@@H]21 | -3% | -9% | 31% | 23%[2.33 µM] | 0 | -20%
CCOC(=O)c1c(CN2CCOCC2)n(C)c2cc(Br)c(O)c(CN(C)C)c12 | ? | 2% | -6% | 11µM* | -12 | -15%
O=C(NC(=S)Nc1c(Cl)ccc2nsnc12)c1ccco1 | -35% | ? | ? | ? | -7 | -28%
CCC(c1nnc(SC(C)C(=O)NC2CC2)n1-c1ccc(OC)cc1)N(C)C (centres undefined) | -2% | 0% | 18% | 5%[59 µM] | -5 | -7%
Cc1ccc(CN2CCCn3nc(C(=O)NCc4ccc(N(C)C)cc4)cc3C2=O)cc1 | ? | nt | 0% | 14µM* | nt | ?
COc1cc([N+](=O)[O-])ccc1N=Nc1c(N)[nH]n(-c2ccccc2)c1=O | ? | 30µM* | -26% | 50µM* | ? | -23%[11.4 µM]
CCOc1ccc(-c2cnc(NCc3cccc4ccccc34)n2CCOC)cc1 | 40µM* | -14% | ? | nt | -11 | 14µM*
O=C(CN1C(=O)/C(=C\c2cccc(Cl)c2)Oc2ccccc21)N1CCN(c2ccccn2)CC1 | 7% | nt | nt | 35% | nt | nt
OCC1OC(n2cnc3c(N4CCCCC4)ncnc32)C(O)C1O (centres undefined) | nt | 1% | 27% | nt | -1 | 7%
CCC(c1n[nH]c(=S)n1-c1ccccc1)N(C)C (centres undefined) | -23% | -4% | 26% | 8.9µM* | 1 | 32µM*
Cc1cc(C)cc(NC(=O)CSc2ccc(-c3cccs3)nn2)c1 | -27% | ? | 40% | 22µM* | 5 | -17%
SMILES | BAZ2B block | PLK1 PBD inh | HP1b binding inh | G9a inh | PI5P4Ka inh | JMJD2A Tudor
CCn1c(CNC(=O)c2cccc(C)c2)nnc1SCC(=O)Nc1cccc(OC)c1 | 9% | -6% | 4% | 11%[12.7 µM] | nt | -16%
Clc1ccc(-c2ccc(CNCc3ccccn3)o2)cc1 | 20µM* | -3% | -1% | ? | 14 | 79µM*
COc1ccccc1N(CC(=O)NC1CCCCC1)C(=O)CCC(=O)Nc1nccs1 | -1% | -2% | 29% | 21% | 2 | -4%
Cc1ccc(S(=O)(=O)Nc2cccc(-c3ccc(N4CCCCCC4)nn3)c2)cc1 | -24% | -6% | 24% | 17% | -2 | 4%
CCOC(=O)c1c(CSc2ccccc2)n(C)c2ccc(O)c(CN3CCOCC3)c12 | 35µM* | -1% | 8% | 40µM* | 3 | -34%
CC(C)NC(=O)/C(C#N)=C/c1ccc(N(C)C)o1 | -24% | 99% | 10% | 50µM* | 6 | -11%
CC1CCc2noc(NC(=O)c3ccccc3[N+](=O)[O-])c2C1 (centres undefined) | ? | nt | -14% | 16µM* | nt | ?
O=C(NC1CCCCCCC1)c1c(O)c2ccccc2[nH]c1=O | 0% | 1% | 27% | -24%[12.7 µM] | nt | -26%
O=C(CS(=O)(=O)c1cccc2nsnc12)N1CCN(c2cccc(C(F)(F)F)c2)CC1 | ? | nt | 22%[57 µM] | 9%[59 µM] | nt | -29%
CC(=O)c1cccc(-n2nnnc2SCC(=O)N2CCCC2)c1 | -7% | -16% | 28% | 56µM* | 5 | -19%
CCN(c1ccccc1)S(=O)(=O)c1ccc(OC)c(NC(=O)CNCCc2ccccc2)c1 | 32µM* | -15% | 50µM* | ? | -4 | 0.89µM*
CCOC(=O)c1c(NC(=O)c2cc(=O)c3cc(C)ccc3o2)sc2c1CCCC2 | -3% | nt | 42% | -1%[59 µM] | nt | -2%
C=CCN(CC=C)C(=S)Nc1ccc(OC)c(OC)c1 | -5% | -13% | 33% | -7% | -2 | -7%
OCC1OC(n2ccc3c(SCc4ccccc4)ncnc32)C(O)C1O (centres undefined) | nt | -5% | 37% | nt | 1 | -9%
O=c1c2c(-c3cccs3)csc2[nH]c(=S)n1-c1ccccc1 | -32% | 21µM* | -2% | 40µM* | ? | -4%[57.1 µM]
COc1ccc2c(c1)c(=O)oc1cc(OCC(=O)N3CCc4ccccc4C3)ccc12 | 40µM* | -28% | 1% | 3.2µM* | nt | 56µM*
CCCn1c(SCC(=O)c2cc(C)c(C)cc2C)n[nH]c1=O | 3% | -15% | 35% | 11µM* | 0 | -5%
CN(C)c1ccc(CN(C(=O)/C=C/c2ccco2)C2CCS(=O)(=O)C2)cc1 (centres undefined) | ? | -11% | -12% | nt | -3 | ?
COc1ccc(S(=O)(=O)N2CCOCC2)cc1NC(=O)CCc1nc2ccccc2c(=O)[nH]1 | -17% | -29% | 10% | ? | 4 | -4%
